# TGFb SMAD3 inh: TGF-b pathway inhibition; 1.2% of 410,000 active; Potency, µM (top dose mostly 46.1 µM), for the others: at the highest dose activity, negative = inhibition, most hits filed as inhibitors; HepG2 CAGA-GFP TGF-b/SMAD3 reporter, GFP fluorescence, 18 h; TGF-beta stimulated, 500 pg/mL final; further: on the % scale 0 is the no-effect control and ±100 the full control effect; nearly all actives have a fitted effect of over 65% in size
#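 TGF-beta reporter screen: HEPG2 CAGA-GFP, 1% FBS, 500 pg/mL TGF-beta final, 18 h; per-cell GFP summed per well; curves fitted and categorized by class.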
# HepG2 tox: kills HepG2 cells in TGF-b inhibitor counter-screen | Potency, µM (doses to about 46.1 µM), for the others: at the highest dose activity change, negative = cytotoxicity, most hits filed as cytotoxic | HepG2 CAGA-GFP viability, ATP luminescence, 18 h | 0.76% of 410,000 active
#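 CellTiter-Glo luminescence gave cytotoxicity after 18 hours at 37 degrees C. The cells were HepG2 CAGA-GFP in 1% FBS DMEM, stimulated with 500 pg/mL TGF-beta after compound addition. %Activity was normalised to no-cell wells (complete cell-killing) and DMSO (no toxicity), and curves were fitted and classified.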
# HT1080-NT tox: kills 2HG-producing HT-1080-NT fibrosarcoma cells. AID 686970. HT-1080-NT fibrosarcoma viability, CellTiter-Glo ATP luminescence, 48 h. 1.6% of 360,000 active. Potency, µM (doses to about 46.1 µM), for the others: at the highest dose activity, negative = less viability, usual class: cytotoxic;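 further: NT is the 2HG producing partner of a matched IDH1 knockdown line; 0% = DMSO-treated cells and -100% = media-only wells without cells; nearly all actives have a fitted effect of over 55% in size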
#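 A 48-hour cytotoxicity screen used HT-1080-NT cells plated 2 hours before compound delivery. ATP-based CellTiter-Glo luminescence measured viability, normalized to DMSO and no-cell controls.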
# KB-3-1 cytotox: KB-3-1 parental cell cytotoxicity. KB-3-1 viability, CellTiter-Glo ATP luminescence, 72 h. 1.4% of 400,000 active. Potency, µM (series often up to 46.1 µM), usual class: cytotoxic. AID 1347075; further: on the % scale 0 is the no-effect control and ±100 the full control effect; nearly all actives have a fitted effect of over 60% in size
#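 Screening of KB-3-1 cells (DMEM, 10% FBS, phenol-red free) ran from lowest to highest compound concentration; after 72 h at 37 °C viability was read luminescently and curves fitted.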
# HT1080 IDH1KD tx: HT-1080 IDH1 knockdown cell toxicity (counter line); Potency, µM (doses to about 46.1 µM), without a hit: top-dose activity, negative = toxicity, actives largely listed as cytotoxic; 2% of 360,000 active; AID 686971; HT-1080 IDH1 knockdown viability, ATP luminescence, 48 h;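 further: 0% = DMSO wells and -100% = cell-free medium wells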
#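 IDH1KD HT-1080 cells, 750/well, RPMI + 5% FBS; compound pinned after 2 h settling; 48 h, 37 °C; CellTiter-Glo luminescence; % activity normalised to DMSO and no-cell wells; curves fitted, classed by r2 and efficacy.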
# KB-V1 MDR tox: KB-V1 MDR subline cytotoxicity; KB-V1 MDR cells viability, CellTiter-Glo, 72 h; Potency, µM (series often up to 46.1 µM), most hits filed as cytotoxic; 3.4% of 400,000 active; further: on the % scale 0 is the no-effect control and ±100 the full control effect; nearly all actives have a fitted effect of over 60% in size
#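 Potencies derive from concentration-effect curves fitted to normalized luminescence (CellTiter-Glo) of KB-V1 cells treated for 72 h at 37 degrees C in phenol-red-free DMEM containing 10% FBS.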
# Numbers without * were called inactive; i = inactive; ? = inconclusive; / = no result given; ! = a repeat was not active. Most compounds without a hit are left out; they make up all but 6.6% or so of the library. The call rests on the fitted dose curve; in most records, active means well fitted curve in the direction sought with a large enough effect; inconclusive means small, poorly fitted or top-dose-only effect, or another doubt; inactive means no such curve, though single readings can be large; an effect the other way counts as inactive or inconclusive. Potency means the concentration at half of the fitted maximal effect.
SMILES,TGFb SMAD3 inh,HepG2 tox,HT1080-NT tox,KB-3-1 cytotox,HT1080 IDH1KD tx,KB-V1 MDR tox
C/C=C1\COC(C(=O)NCCN2CCOCC2)(C(F)(F)F)C=C1C=C1CCCCC1 (stereo not drawn),?,-16%,/,/,/,/
COC(=O)/C(N=Nc1cccc(C(F)(F)F)c1)=C(\C)O,28%,10%,14%,?,17%,5.8µM*
CC(=NNC(=S)N1CCCCCC1)c1cccc2cccnc12,2.2µM*,14%,-8%,?,?,3.7µM*
O=C(CCN1C(=O)/C(=C\c2ccccc2F)SC1=S)N1CCCCC1,-3%,5%,-3%,10µM*,0%,?
COc1ccccc1NC(=O)c1cc(S(=O)(=O)NCCC2=CCCCC2)ccc1F,?,-3%,/,i,/,i
Cc1cc(C)nc(N2CCC(C(=O)NCc3cccs3)CC2)n1,-29%,-7%,10%,i,4%,13µM*
Cc1ccc(NC(=S)N2CC(C)OC(C)C2)cc1C (stereo not drawn),0%,18%,3%,i,4%,i
CC1=C(C(=O)OC2CCCC2)C(c2ccccc2Cl)CC(=O)N1 (stereo not drawn),-68%,-28%,/,/,/,/
COc1ccc(C(=O)CSc2nc(SC)ns2)cc1OC,38%,27%,-2%,i,3%,i
Cc1nn(C(C)C(=O)NCc2ccccc2F)c(=O)c2nn(-c3ccccc3)c(C)c12 (stereo not drawn),-16%,-1%,-1%,i,1%,i
Cc1cc(C)cc(NC(=O)Cn2nnc(C(=O)NCc3ccco3)c2N)c1,?,-20%,-17%,?,-18%,i
C=C1CC2(OC1=O)c1ccccc1CCc1ccccc12,8.9µM*,14µM*,?,?,5.8µM*,i
O=C1CCNc2cc3ccccc3cc21,?,-42%,-21%,23µM*,16µM*,?
CN(C)CC/C=C1/c2ccc(F)cc2Sc2ccc(Cl)cc21,?,16µM*,21µM*,i,18µM*,i
c1ccc(CCNc2nc(-c3ccccn3)nc3ccccc23)cc1,?,-11%,-27%,12µM*,?,i
CC(C)(C)OC(=O)N1CCN(c2nc(-c3cccs3)nc3ccccc23)CC1,/,/,2%,/,1%,/
COCCCNC(=O)c1c(C)nn(-c2ccc(F)cc2)c1-n1cccc1,14%,4%,/,i,/,?
CC1(C)CC(N2CCN(Cc3ccccc3)CC2)=CC(=[N+]2CCCCC2)C1,?,-41%,-27%,1.5µM*,?,i
CCCCCNc1nc(N2CCCC2)c2c(c1C#N)CCN(C)C2,?,22µM*,29µM*,?,?,23µM*
CCN(CC)C(=O)CSc1nnc(-n2nc(C)cc2C)c2ccccc12,-21%,-8%,0%,i,3%,13µM*
CCOC(=O)CSc1nc2ccccc2c(=O)n1CC1COc2ccccc2O1 (stereo not drawn),1%,-4%,-5%,i,-9%,i
CCc1nnc(NC(=O)c2ccc(S(=O)(=O)N(C)Cc3ccccc3)cc2)o1,-11%,-32%,-22%,?,-24%,3.7µM*
O=C(Nc1ccccc1)c1cc([N+](=O)[O-])ccc1Cl,3%,-23%,-6%,i,-20%,i
CCCCN1C(=O)C(CC(=O)NCCc2ccccn2)CC(C(=O)N2CCCCCC2)=C1C (stereo not drawn),/,/,1%,/,2%,i
Cc1[nH]c2ccccc2c1C(=O)COC(=O)c1c(-c2c(F)cccc2Cl)noc1C,13µM*,-6%,3%,?,-9%,16µM*
SMILES,TGFb SMAD3 inh,HepG2 tox,HT1080-NT tox,KB-3-1 cytotox,HT1080 IDH1KD tx,KB-V1 MDR tox
CCOC(=O)N1CCC(N(C(=O)Nc2cccc(OC)c2)C(C)CC)CC1 (stereo not drawn),-3%,1%,-27%,i,-1%,18µM*
COCCCN=C(c1ccco1)n1c(=S)nc(-c2ccco2)n(CCCOC)c1=S,0%,-6%,5.6µM*,i,7.9µM*,?
Cc1cc(C)n(-c2nc(NCc3cccnc3)c3c4c(sc3n2)COC(C)(C)C4)n1,?,-39%,?,?,23µM*,?
CCOC(=O)c1ccc(NC(=O)c2cc(C)nc3ccccc23)cc1,9%,7%,11%,i,20%,i
Cc1ccc(O)c(NC(=O)CCSc2nc(-c3ccco3)cc(C(F)(F)F)n2)c1,?,-64%,/,i,/,i
CCOC(=O)CC1COc2ccccc2N1C(=O)c1ccc(C)cc1 (stereo not drawn),-10%,-16%,15%,i,-2%,18µM*
Cc1ccccc1Nc1nc(N)nc(CCl)n1,-16%,1%,1.2µM*,?,15µM*,i
COc1ccc(NC(=O)Cc2ccc(C)c(C)c2)cc1S(=O)(=O)N1CCCCC1,?,7%,0%,?,-8%,9.2µM*
O=C(NCCc1ccccc1)/C(=C\c1ccc([N+](=O)[O-])cc1)NC(=O)c1ccc(Br)cc1,-4%,-13%,-22%,i,-24%,i
CCc1cccc(NC(c2nnc(-c3ccccc3)o2)c2ccc(F)cc2Cl)c1 (stereo not drawn),?,-21%,/,i,/,i
CCc1c(C)c(C#N)c2[nH]c3ccccc3n2c1=S,?,-35%,?,?,?,7.3µM*
CCN(CC)CCNCc1cc(Cl)ccc1OCc1ccccc1F,-1%,-32%,23µM*,i,?,?
Cn1nccc1C(=O)Nc1sc2c(c1C#N)CCCC2,-5%,-21%,-1%,i,-1%,i
COc1ccc2cc(C(=O)N/N=C/c3sc4ccccc4c3O)ccc2c1,75%,-23%,?,13µM*,?,23µM*
Oc1ccc(C[C@H]2CN([C@@H](Cc3ccc(O)cc3)CN3CCC[C@@H]3CN3C(=S)NC[C@@H]3Cc3ccccc3)C(=S)N2CCc2ccccc2)cc1,?,-24%,?,?,?,i
CC(=O)OCC(=O)Nc1ccc(Br)c(C)c1,16µM*,-42%,-3%,i,-2%,i
CN(C)CCn1cnc2c(c1=N)C(c1ccccc1)c1ccc3ccccc3c1O2 (stereo not drawn),18µM*,-86%,-29%,?,-16%,?
O=C(Cn1cnc2c(cnn2-c2ccccc2)c1=O)N1CCOCC1,27%,7%,16%,?,10%,i

# High-throughput results: PubChem BioAssay, National Center for Advancing Translational Sciences (NCATS)
